Assay in all cases: PBM; 200 nM protein, PBS
What all share (conditions): dsDNA, one strand shown

Assay [1] addresses T1, SIX6 (Homo sapiens, UniProt O95475 114-200, L167I).
T1 sequence: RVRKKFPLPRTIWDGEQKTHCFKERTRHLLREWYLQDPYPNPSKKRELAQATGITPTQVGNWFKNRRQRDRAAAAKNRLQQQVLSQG

The target of assay [2] is T2, SIX6 (Homo sapiens, UniProt O95475 114-200, L143V).
T2 sequence: T1 sequence with L30V, I54L

In assay [3] the target is T3, SIX6 (Homo sapiens, UniProt O95475 114-200, H141N).
T3 sequence: T1 sequence with H28N, I54L

Assay [4] has as its target T4, SIX6 (Homo sapiens, UniProt O95475 114-200, T165P).
T4 sequence: T1 sequence with T52P, I54L

Assay [5] has as its target T5, SIX6 (Homo sapiens, UniProt O95475 114-200, L167M).
T5 sequence: T1 sequence with I54M

The target of assay [6] is T6, SIX6 (Homo sapiens, UniProt O95475 114-200, L143M).
T6 sequence: T1 sequence with L30M, I54L

Assay [7] deals with T7, SIX6 (Homo sapiens, UniProt O95475 114-200, L143I).
T7 sequence: T1 sequence with L30I, I54L

Assay [8] addresses T8, SIX6 (Homo sapiens, UniProt O95475 114-200, T165G).
T8 sequence: T1 sequence with T52G, I54L

Assay [9] concerns the target T9, SIX6 (Homo sapiens, UniProt O95475 114-200, T139Q).
T9 sequence: T1 sequence with T26Q, I54L

In assay [10] the target is T10, SIX6 (Homo sapiens, UniProt O95475 114-200, T165A).
T10 sequence: T1 sequence with T52A, I54L

The target of assay [11] is T11, SIX6 (Homo sapiens, UniProt O95475 114-200, L167V).
T11 sequence: T1 sequence with I54V

The target in assay [12] is T12, SIX6 (Homo sapiens, UniProt O95475 114-200).
T12 sequence: T1 sequence with I54L

For assay [13], the target named is T13, SIX6 (Homo sapiens, UniProt O95475 114-200, T165I).
T13 sequence: T1 sequence with T52I, I54L

In assay [14] the target is HOXA2 (Homo sapiens, UniProt O43364 129-215, R185T).
HOXA2 (Homo sapiens, UniProt O43364 129-215, R185T), sequence (O43364 129-215 R185T): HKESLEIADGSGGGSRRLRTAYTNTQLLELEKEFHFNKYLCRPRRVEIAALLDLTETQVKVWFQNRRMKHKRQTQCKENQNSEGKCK
In assay [15] the target is HOXA2 (Homo sapiens, UniProt O43364 129-215, R185K).
HOXA2 (Homo sapiens, UniProt O43364 129-215, R185K), sequence (O43364 129-215 R185K): as the sequence (O43364 129-215 R185T) above, with T57K counted along it
Assay [16] has as its target HOXA2 (Homo sapiens, UniProt O43364 129-215, Y150S).
Assay [17] has as its target HOXA2 (Homo sapiens, UniProt O43364 129-215).

Changes are numbered by the printed parent chain.

HOXA2 (Homo sapiens, UniProt O43364 129-215, Y150S), sequence (O43364 129-215 Y150S): as the sequence (O43364 129-215 R185T) above, with Y22S, T57R counted along it
HOXA2 (Homo sapiens, UniProt O43364 129-215), sequence (O43364 129-215): as the sequence (O43364 129-215 R185T) above, with T57R counted along it

Consider GGGGGGAC, for which the binding signal with SIX6 [1] was 8.99 upbm affinity estimate (log intensity, higher = more binding, comparable within an allelic series); in the assay with SIX6 [2] it was 8.81 upbm affinity estimate (log intensity, higher = more binding, comparable within an allelic series); with SIX6 [3] it was 8.96 upbm affinity estimate (log intensity, higher = more binding, comparable within an allelic series); with SIX6 [4] it was 8.71 upbm affinity estimate (log intensity, higher = more binding, comparable within an allelic series); with SIX6 [5] it was 8.97 upbm affinity estimate (log intensity, higher = more binding, comparable within an allelic series); in the assay with SIX6 [6], 8.91 upbm affinity estimate (log intensity, higher = more binding, comparable within an allelic series). The binding signal was 8.72 upbm affinity estimate (log intensity, higher = more binding, comparable within an allelic series) with SIX6 [7]; 8.92 upbm affinity estimate (log intensity, higher = more binding, comparable within an allelic series) in the assay with SIX6 [8]; 8.93 upbm affinity estimate (log intensity, higher = more binding, comparable within an allelic series) in the assay with SIX6 [9]; 9 upbm affinity estimate (log intensity, higher = more binding, comparable within an allelic series) with SIX6 [10]; 8.74 upbm affinity estimate (log intensity, higher = more binding, comparable within an allelic series) in the assay with SIX6 [11]; 8.93 upbm affinity estimate (log intensity, higher = more binding, comparable within an allelic series) in the assay with SIX6 [12]. In the assay with SIX6 [13], the binding signal was 8.96 upbm affinity estimate (log intensity, higher = more binding, comparable within an allelic series).

With CGGGCCGC, the binding signal was 9.03 upbm affinity estimate (log intensity, higher = more binding, comparable within an allelic series) in the assay with SIX6 [1]; 8.81 upbm affinity estimate (log intensity, higher = more binding, comparable within an allelic series) with SIX6 [2]; 9.05 upbm affinity estimate (log intensity, higher = more binding, comparable within an allelic series) with SIX6 [3]; 8.75 upbm affinity estimate (log intensity, higher = more binding, comparable within an allelic series) with SIX6 [4]; 8.94 upbm affinity estimate (log intensity, higher = more binding, comparable within an allelic series) with SIX6 [5]; 8.95 upbm affinity estimate (log intensity, higher = more binding, comparable within an allelic series) in the assay with SIX6 [6]. The binding signal in the assay with SIX6 [7] was 8.91 upbm affinity estimate (log intensity, higher = more binding, comparable within an allelic series); in the assay with SIX6 [8], 8.87 upbm affinity estimate (log intensity, higher = more binding, comparable within an allelic series); with SIX6 [9] it was 8.94 upbm affinity estimate (log intensity, higher = more binding, comparable within an allelic series); with SIX6 [10], 9.01 upbm affinity estimate (log intensity, higher = more binding, comparable within an allelic series); with SIX6 [11], 8.94 upbm affinity estimate (log intensity, higher = more binding, comparable within an allelic series); with SIX6 [12] it was 9.02 upbm affinity estimate (log intensity, higher = more binding, comparable within an allelic series). In addition, in the assay with SIX6 [13], the binding signal was 8.91 upbm affinity estimate (log intensity, higher = more binding, comparable within an allelic series).

With CGCGTGGC, the binding signal with SIX6 [1] was 9.04 upbm affinity estimate (log intensity, higher = more binding, comparable within an allelic series); in the assay with SIX6 [2] it was 8.85 upbm affinity estimate (log intensity, higher = more binding, comparable within an allelic series); in the assay with SIX6 [3] it was 9.07 upbm affinity estimate (log intensity, higher = more binding, comparable within an allelic series); in the assay with SIX6 [4], 8.86 upbm affinity estimate (log intensity, higher = more binding, comparable within an allelic series); in the assay with SIX6 [5], 8.92 upbm affinity estimate (log intensity, higher = more binding, comparable within an allelic series); with SIX6 [6], 8.96 upbm affinity estimate (log intensity, higher = more binding, comparable within an allelic series). The binding signal was 8.93 upbm affinity estimate (log intensity, higher = more binding, comparable within an allelic series) with SIX6 [7]; 9 upbm affinity estimate (log intensity, higher = more binding, comparable within an allelic series) with SIX6 [8]; 7.16 upbm affinity estimate (log intensity, higher = more binding, comparable within an allelic series) with HOXA2 [14]; 9.1 upbm affinity estimate (log intensity, higher = more binding, comparable within an allelic series) with SIX6 [9]; 8.98 upbm affinity estimate (log intensity, higher = more binding, comparable within an allelic series) with SIX6 [10]; 10.4 upbm affinity estimate (log intensity, higher = more binding, comparable within an allelic series) in the assay with HOXA2 [15]. The binding signal was 8.96 upbm affinity estimate (log intensity, higher = more binding, comparable within an allelic series) with SIX6 [11]; 8.97 upbm affinity estimate (log intensity, higher = more binding, comparable within an allelic series) with SIX6 [12]; 9.02 upbm affinity estimate (log intensity, higher = more binding, comparable within an allelic series) in the assay with SIX6 [13]; 10.3 upbm affinity estimate (log intensity, higher = more binding, comparable within an allelic series) in the assay with HOXA2 [16]; 7.31 upbm affinity estimate (log intensity, higher = more binding, comparable within an allelic series) in the assay with HOXA2 [17].

Turning to CCCGGGAC, the binding signal was 8.81 upbm affinity estimate (log intensity, higher = more binding, comparable within an allelic series) with SIX6 [1]; 9.03 upbm affinity estimate (log intensity, higher = more binding, comparable within an allelic series) with SIX6 [2]; 8.97 upbm affinity estimate (log intensity, higher = more binding, comparable within an allelic series) with SIX6 [3]; 8.99 upbm affinity estimate (log intensity, higher = more binding, comparable within an allelic series) with SIX6 [4]; 9.01 upbm affinity estimate (log intensity, higher = more binding, comparable within an allelic series) in the assay with SIX6 [5]; 9.18 upbm affinity estimate (log intensity, higher = more binding, comparable within an allelic series) in the assay with SIX6 [6]. For the same sequence, the binding signal in the assay with SIX6 [7] is 9.04 upbm affinity estimate (log intensity, higher = more binding, comparable within an allelic series); with SIX6 [8] it was 9.17 upbm affinity estimate (log intensity, higher = more binding, comparable within an allelic series); with SIX6 [9] it was 9.14 upbm affinity estimate (log intensity, higher = more binding, comparable within an allelic series); with SIX6 [10] it was 9.12 upbm affinity estimate (log intensity, higher = more binding, comparable within an allelic series); in the assay with SIX6 [11], 8.96 upbm affinity estimate (log intensity, higher = more binding, comparable within an allelic series); with SIX6 [12], 9.07 upbm affinity estimate (log intensity, higher = more binding, comparable within an allelic series). Also, the binding signal in the assay with SIX6 [13] was 9.02 upbm affinity estimate (log intensity, higher = more binding, comparable within an allelic series).

On to CCAGACGG, for which the binding signal in the assay with SIX6 [1] is 8.98 upbm affinity estimate (log intensity, higher = more binding, comparable within an allelic series); with SIX6 [2], 8.84 upbm affinity estimate (log intensity, higher = more binding, comparable within an allelic series); with SIX6 [3], 8.93 upbm affinity estimate (log intensity, higher = more binding, comparable within an allelic series); with SIX6 [4], 8.91 upbm affinity estimate (log intensity, higher = more binding, comparable within an allelic series); with SIX6 [5], 9.05 upbm affinity estimate (log intensity, higher = more binding, comparable within an allelic series); in the assay with SIX6 [6] it was 9.07 upbm affinity estimate (log intensity, higher = more binding, comparable within an allelic series). Moreover, the binding signal in the assay with SIX6 [7] is 8.95 upbm affinity estimate (log intensity, higher = more binding, comparable within an allelic series); with SIX6 [8] it was 9.01 upbm affinity estimate (log intensity, higher = more binding, comparable within an allelic series); with SIX6 [9], 9.12 upbm affinity estimate (log intensity, higher = more binding, comparable within an allelic series); in the assay with SIX6 [10] it was 8.94 upbm affinity estimate (log intensity, higher = more binding, comparable within an allelic series); in the assay with SIX6 [11] it was 9.01 upbm affinity estimate (log intensity, higher = more binding, comparable within an allelic series); with SIX6 [12], 9.03 upbm affinity estimate (log intensity, higher = more binding, comparable within an allelic series). Moreover, in the assay with SIX6 [13], the binding signal was 9.05 upbm affinity estimate (log intensity, higher = more binding, comparable within an allelic series).

The values are drawn from PMC11006913.
